From PubChem BioAssay
Shown are actives, neighbours in structure and some others; about 4.7% of the full set was active somewhere.
3CLpro inhibitor: SARS-CoV 3CLpro protease inhibitors, primary screen, biochemical, quenched FRET. Replicase polyprotein 1ab (Severe acute respiratory syndrome coronavirus), P0C6X7. recombinant SARS-CoV 3CLpro, quenched FRET peptide cleavage. inhibition, % at 6 µM. 0.14% of 290,000 active. AID 1706, 2009; in the data active = inhibition above about 12%
CCHF vOTU inh: CCHFV vOTU protease inhibitors, primary screen, biochemical, Pep-AMC substrate, fluorescence | 0.55% of 370,000 active | inhibition, % at 11.5 µM | Crimean-Congo hemorrhagic fever virus L polyprotein viral ovarian tumor (vOTU) protease …; in the data active = inhibition above about 30%; also: 0% = vehicle wells with enzyme and 100% = no enzyme wells
RecA intein inh: Mtb RecA intein splicing inhibitors, primary screen, biochemical, fluorescence, HTS. Protein RecA (Mycobacterium tuberculosis (strain ATCC 25618 / H37Rv)), P9WHJ3. cell-free RecA intein splicing. inhibition, % (concentration not given with the values). 0.75% of 290,000 active; in the data active = inhibition above about 30%;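 also: 0% = vehicle wells and 100% = reference inhibitor control wells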
Target sequence (P9WHJ3 whole entry, looked up): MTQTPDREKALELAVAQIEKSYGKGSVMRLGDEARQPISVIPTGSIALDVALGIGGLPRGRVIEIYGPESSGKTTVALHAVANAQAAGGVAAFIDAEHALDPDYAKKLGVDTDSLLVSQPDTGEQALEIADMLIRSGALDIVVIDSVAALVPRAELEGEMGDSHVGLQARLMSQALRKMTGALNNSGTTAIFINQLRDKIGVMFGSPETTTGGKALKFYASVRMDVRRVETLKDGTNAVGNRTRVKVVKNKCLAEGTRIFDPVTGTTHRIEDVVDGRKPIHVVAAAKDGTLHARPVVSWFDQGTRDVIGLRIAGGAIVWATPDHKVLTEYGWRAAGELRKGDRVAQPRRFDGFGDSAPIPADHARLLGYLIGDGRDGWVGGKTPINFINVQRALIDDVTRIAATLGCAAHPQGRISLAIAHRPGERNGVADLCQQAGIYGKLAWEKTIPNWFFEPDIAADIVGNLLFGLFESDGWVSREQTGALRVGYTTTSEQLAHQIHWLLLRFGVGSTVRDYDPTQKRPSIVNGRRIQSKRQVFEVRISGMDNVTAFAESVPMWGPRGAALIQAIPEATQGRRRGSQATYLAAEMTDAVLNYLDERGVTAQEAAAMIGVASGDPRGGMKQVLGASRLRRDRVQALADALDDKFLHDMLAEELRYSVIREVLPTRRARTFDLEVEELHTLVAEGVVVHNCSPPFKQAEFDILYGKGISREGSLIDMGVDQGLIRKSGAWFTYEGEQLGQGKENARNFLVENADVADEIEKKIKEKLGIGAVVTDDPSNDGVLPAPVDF
GDH-TPI counter-1: GDH-TPI coupling enzyme inhibitors, primary screen, artefact control for M. tuberculosis FBA inhibitor project, biochemical, absorbance, full deck; GDH-TPI coupled enzyme counterscreen, NADH absorbance; 1.2% of 360,000 active; AID 588335, 2011; inhibition, % at 4.8 µM; in the data active = inhibition above about 30%;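 also: 0% = DMSO wells and 100% = wells lacking the enzyme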
Mtb FBA inh: Mtb FBA enzyme inhibitors, primary screen, biochemical, fluorescence, strain H37Rv | AID 588726, 2011 | purified M. tuberculosis FBA, fluorescence read-out | 2.3% of 360,000 active | Fructose-bisphosphate aldolase (Mycobacterium tuberculosis (strain ATCC 25618 / H37Rv)), … | inhibition, % at 1 µM;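 also: 0% = vehicle and 100% = reference inhibitor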
VHR inh abs: VHR1 phosphatase inhibitors, primary screen, biochemical, absorbance, uHTS; Dual specificity protein phosphatase 3 (Homo sapiens), P51452; recombinant VHR phosphatase, pNPP absorbance; inhibition, % at 13.3 µM; 0.52% of 290,000 active; in the data active = inhibition above about 50%
Mtb FBA confirm: M. tuberculosis aldolase blockers, biochemical, fluorescence, strain H37Rv, confirmation; purified M. tuberculosis FBA, fluorescence read-out; shares compounds with Mtb FBA inh; inhibition, % at 1 µM; 78% of 5,600 active; AID 651616, 2012;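 also: 0% = vehicle wells and 100% = reference inhibitor wells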
GDH-TPI counter-2: GDH-TPI coupling enzyme inhibitors, artefact control for M. tuberculosis FBA inhibitor project, biochemical, fluorescence, high throughput | GDH-TPI coupled enzyme counterscreen | AID 652141, 2013 | inhibition, % at 1 µM | 81% of 5,600 active | shares compounds with Mtb FBA inh; in the data active = inhibition above about 10%
* = called active by the depositor. Rule as the data show it, unless noted: active = inhibition above about 27%; inactive = the rest.

Results for O=C(Nc1ccc(Oc2ccccc2)cc1)c1ccc2sc([C@H]3C[C@H](O)[C@@H](CO)O3)nc2c1 ?
CCHF vOTU inh: 20; GDH-TPI counter-1: 8; Mtb FBA inh: -5

What do the screens show for `COC(=O)c1ccccc1NC1CC(=O)N(c2c(C)cccc2C)C1=O` (stereo unspecified)?
3CLpro inhibitor: 3; CCHF vOTU inh: -48; RecA intein inh: -2; GDH-TPI counter-1: 9; Mtb FBA inh: 89*; VHR inh abs: -6; Mtb FBA confirm: active; GDH-TPI counter-2: active

How did COc1ccc2nc(N/C(N)=N/S(C)(=O)=O)nc(C)c2c1 do in these assays?
3CLpro inhibitor: 2; CCHF vOTU inh: -32; RecA intein inh: -2; GDH-TPI counter-1: -1; Mtb FBA inh: 53*; VHR inh abs: 8; Mtb FBA confirm: active; GDH-TPI counter-2: active

How did Cc1ccc2nc(-c3ccc4c(c3)OCCO4)cn2c1 do in these assays?
3CLpro inhibitor: 3; CCHF vOTU inh: -46; RecA intein inh: 2; GDH-TPI counter-1: 13; Mtb FBA inh: 62*; VHR inh abs: 20; Mtb FBA confirm: 195*; GDH-TPI counter-2: 141*

Results for COc1cccc(CNC(=O)Cn2ccc3cc(S(=O)(=O)N4CCCC4)ccc32)c1 ?
3CLpro inhibitor: -3; CCHF vOTU inh: 1; RecA intein inh: -2; GDH-TPI counter-1: 3; Mtb FBA inh: 2; VHR inh abs: 18

What do the screens show for `COCCNc1oc(/C=C/c2cccc(OC)c2)nc1S(=O)(=O)c1ccccc1`?
CCHF vOTU inh: -4; GDH-TPI counter-1: 32*; Mtb FBA inh: 47*; Mtb FBA confirm: 123*; GDH-TPI counter-2: 89*

How did CNC(=O)Oc1cccc(-c2cn3cc(Cl)ccc3n2)c1 do in these assays?
3CLpro inhibitor: 1; CCHF vOTU inh: -1; RecA intein inh: -2; GDH-TPI counter-1: 11; Mtb FBA inh: 6; VHR inh abs: 18

Results for Cc1cc(OCC(=O)Nc2cccnc2)c2c(C)cc(=O)oc2c1 ?
3CLpro inhibitor: -2; CCHF vOTU inh: -17; RecA intein inh: -1; GDH-TPI counter-1: 9; Mtb FBA inh: 78*; VHR inh abs: 14; Mtb FBA confirm: -2; GDH-TPI counter-2: -2

Results for COC(=O)c1ccc2ccn(CC(=O)NC(C)C)c2c1 ?
3CLpro inhibitor: 1; CCHF vOTU inh: -39; RecA intein inh: 1; GDH-TPI counter-1: -4; Mtb FBA inh: 85*; VHR inh abs: -18; Mtb FBA confirm: 191*; GDH-TPI counter-2: 143*

What do the screens show for `CCC(C)[C@H](NC(=O)OC(C)(C)C)C(=O)N/N=C/c1ccc2cc(OC)ccc2n1` (stereo partly specified)?
3CLpro inhibitor: 2; CCHF vOTU inh: -7; RecA intein inh: -3; GDH-TPI counter-1: 18; Mtb FBA inh: 33*; VHR inh abs: 17; Mtb FBA confirm: active; GDH-TPI counter-2: 181*

How did COc1ccc2oc(C(=O)OCC(=O)N(C)c3ccccc3)c(C)c2c1 do in these assays?
CCHF vOTU inh: -22; RecA intein inh: -8; GDH-TPI counter-1: -2; Mtb FBA inh: 35*; Mtb FBA confirm: 128*; GDH-TPI counter-2: 101*

What do the screens show for `COc1ccc2c(=O)c(-c3cnn(-c4ccccc4)c3)c(C)oc2c1`?
3CLpro inhibitor: -6; CCHF vOTU inh: -13; RecA intein inh: 0; GDH-TPI counter-1: -7; Mtb FBA inh: 3; VHR inh abs: 38

Results for O=C(NCCCN1CCOCC1)c1ccc2c(=O)n(CCc3ccccc3)c(=O)[nH]c2c1 ?
3CLpro inhibitor: 0; CCHF vOTU inh: -7; RecA intein inh: -2; GDH-TPI counter-1: 6; Mtb FBA inh: 8; VHR inh abs: 20

Results for Cc1ccc(CN2CCSc3ccc(C(=O)NC4CCCC4)cc32)cc1 ?
3CLpro inhibitor: 5; RecA intein inh: 1; GDH-TPI counter-1: -3; Mtb FBA inh: 7; VHR inh abs: -14

Results for CN(C)c1ccc(-c2ccnc3c2CC(C)(C(=O)NCCC(F)(F)F)O3)cc1 (stereo unspecified) ?
CCHF vOTU inh: -28; GDH-TPI counter-1: 24; Mtb FBA inh: 36*; Mtb FBA confirm: 97*; GDH-TPI counter-2: 64*

What do the screens show for `O=C(O)c1ccc(C2Nc3ccccc3C(=O)N2Cc2ccccc2)cc1` (stereo unspecified)?
3CLpro inhibitor: 4; CCHF vOTU inh: -73; GDH-TPI counter-1: 0; Mtb FBA inh: 76*; VHR inh abs: 6; Mtb FBA confirm: 9; GDH-TPI counter-2: 5

What do the screens show for `COc1ccc(C(=O)COC(=O)C(CCSC)NC(=O)COc2ccccc2)cc1` (stereo unspecified)?
CCHF vOTU inh: 1; RecA intein inh: -2; GDH-TPI counter-1: 2; Mtb FBA inh: 3

What do the screens show for `CCc1ccc(NC(=O)/C(C#N)=C\c2ccc(OC)c(C(=O)O)c2)cc1`?
3CLpro inhibitor: -3; CCHF vOTU inh: 4; RecA intein inh: 0; GDH-TPI counter-1: 20; Mtb FBA inh: -5; VHR inh abs: 22

Results for CCn1c(/C=C/c2ccccc2)nc2ccccc2c1=O ?
3CLpro inhibitor: 5; CCHF vOTU inh: 7; RecA intein inh: 3; GDH-TPI counter-1: 25; Mtb FBA inh: -1; VHR inh abs: 11

Results for O=C(/C=C(\Nc1cccc(OC(F)F)c1)c1ccccc1)c1ccccc1 ?
CCHF vOTU inh: -3

How did Cc1ccc2nc(-c3ccccc3)cc(C(=O)NCC3CCCO3)c2c1 (stereo unspecified) do in these assays?
3CLpro inhibitor: 4; CCHF vOTU inh: -30; RecA intein inh: 4; GDH-TPI counter-1: 7; Mtb FBA inh: 41*; VHR inh abs: 13; Mtb FBA confirm: 81*; GDH-TPI counter-2: 86*

Results for COC(=O)[C@]12C[C@H](CC(=O)NCCc3ccccc3OC)C(=O)N(CCC3=CCCCC3)C1=C[C@H](COCc1ccccc1)O[C@@H]2C ?
CCHF vOTU inh: 10
